From PubChem BioAssay come the findings set out here.

Active and inactive are the calls of the source.

Tested on in the first assay: not listed separately
The assay is described as follows: change in splice reporter luminescence, either direction, cell-based, HEK293, spliceosome inhibition project, primary screen (AID 1101).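 Also: HEK293 cells carrying a splicing-competent luciferase reporter gene; test concentration not given here.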 The settings on record: HEK293 splicing luciferase reporter, 24 h, higher = more signal, called active from +8 up or from −8 down.
Turning to `O=C1C2C=CC(C(O)c3ccc(B(O)O)cc3)N(Nc3ccccc3)C2C(=O)N1c1ccccc1` (stereo not given), the z-score is -0.451 (inactive).

In the case of `C=C[C@H](COC(C)=O)N(Cc1ccc(OC(C)=O)c(OC)c1)S(=O)(=O)c1ccc(Br)cc1`, the z-score was -1.16 (inactive).

Consider `CC(C)Cc1ccc(CN2CC[C@@H](NS(=O)(=O)c3ccccc3)C2)cc1`, for which the z-score is 3.53 (inactive).

As to `O=C1OCC=C[C@H]2OC34C=CCN(c5ccc6ccccc6c5)C(=O)[C@H]3N(CCCO)C(=O)[C@@H]4[C@@H]12` (stereo not given in full), the z-score was -1.72 (inactive).

As for `[N-]=[N+]=NCc1ccccc1C[C@]1(C(=O)O)N=C(c2ccc(OCCCO)cc2)O[C@H]1c1ccccc1CN=[N+]=[N-]`, the z-score was -1.17 (inactive).

As for `COCCOC(=O)N1C(=O)[C@@]2(c3cc(C#CCC(C(=O)OC)C(=O)OC)ccc31)[C@H](c1ccccc1OCCO)N1[C@H](c3ccccc3)[C@H](c3ccccc3)OC(=O)[C@H]1[C@@H]2C(N)=O`, the z-score was -5.03 (inactive).

As to `COCC1=C2[C@@H](CCc3ccccc3)OB(O)C[C@@H]2[C@@H]2C(=O)N(Cc3ccccc3)C(=O)[C@@H]2C1`, the z-score was 0.161 (inactive).

Turning to `CC(C)NC(=O)[C@@H]1c2ccccc2C(=O)N(Cc2ccccc2Cl)[C@H]1c1ccc(CO)cc1`, the z-score was 0.62 (inactive).

As to `COc1cc2c(cc1OC)CN(C(=O)[C@@H]1[C@H]3C(=O)O[C@H](c4ccccc4)[C@H](c4ccccc4)N3[C@H](c3ccccc3OCCO)[C@@]13C(=O)Nc1ccc(C#CCNC(N)=O)cc13)CC2`, the z-score was 0.095 (inactive).

In another assay the target is Fibroblast growth factor 10 (Homo sapiens) (UniProt O15520). The assay is described as follows: compounds binding fibroblast growth factor 10 – biochemical, small-molecule microarray, 635 nm fluorescence, primary screen (AID 1102). The following applies: FGF10 binding, fluorescence 635 nm, higher = more signal.
Fibroblast growth factor 10 (Homo sapiens), sequence (O15520 whole entry, looked up): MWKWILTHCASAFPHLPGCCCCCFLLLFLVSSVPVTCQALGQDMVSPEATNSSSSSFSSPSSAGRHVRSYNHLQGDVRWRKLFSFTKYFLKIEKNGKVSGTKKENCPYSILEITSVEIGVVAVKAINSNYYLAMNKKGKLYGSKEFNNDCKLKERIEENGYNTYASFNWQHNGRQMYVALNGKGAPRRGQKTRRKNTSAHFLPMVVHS
The molecule `Cc1ccccc1C(O)C1C=CC2C(=O)N(C)C(=O)C2N1Nc1ccccc1` (stereo not given) displayed a composite z-score of 0.2.

Take `COc1cc(CO)ccc1OC(C)=O`: the composite z-score came to 0.171.

As for `CC(=CC1CCCCC1)[C@@H](NC(=O)c1ccc(C(F)(F)F)cc1)c1ccc(-c2ccccc2)cc1`, the composite z-score is -0.394.

Turning to `COc1ccc([Si](C)(C)[C@H]2[C@H](CCn3cc([C@H](O)c4ccccc4)nn3)O[C@@]3(C(=O)N(Cc4cccc(N5CCC5=O)c4)c4ccccc43)[C@@H]2C)cc1`, the composite z-score is 0.66.

Consider `CCCC[C@H]1OB(O)C[C@H]2C1=C(C)C[C@H]1C(=O)N(Cc3ccccc3)C(=O)[C@H]12`, for which the composite z-score is 1.13.

The molecule `CC(C)NC(=O)[C@@H]1c2ccccc2C(=O)N(Cc2ccccc2)[C@H]1c1ccc(CO)cc1` came in with a composite z-score of 0.462.

The molecule `[N-]=[N+]=NCc1ccccc1C[C@]1(C(=O)NCC(O)CO)N=C(c2ccc(OCCCO)cc2)O[C@H]1c1ccccc1N=[N+]=[N-]` (stereo not given in full) came in with a composite z-score of 0.0684.

Molecule `C=CCC(OC(C)=O)[C@@H]1[C@@H](N(Cc2ccc(-c3ccccc3)cc2)C(=O)Cc2ccc(F)cc2)c2cc(OCCCO)ccc2N1C(=O)c1ccc2ccccc2n1` (stereo not given in full) had a composite z-score of 0.0915.

On to `CO[C@H]1O[C@H](CO)[C@@H](OC(=O)Nc2ccc(Oc3ccccc3)cc2)[C@H](OC(=O)Nc2ccccc2)[C@H]1OC(=O)Nc1ccccc1`, for which the composite z-score came out at 1.35.

Consider `CC(C)C(O)C1C=CC2C(=O)N(c3ccccc3)C(=O)C2N1Nc1ccc(C#N)cc1` (stereo not given), for which the composite z-score came to 1.17.

On to `CC(C)c1ccc(NN2C(C(O)c3c(F)cccc3Cl)C=CC3C(=O)N(c4ccccc4)C(=O)C32)cc1` (stereo not given), for which the composite z-score was found to be 0.62.

The molecule `O=C(NCc1ccccc1)[C@]1(CCS(=O)(=O)c2ccccc2)N=C(c2ccc(OCCCO)cc2)O[C@@H]1c1ccccc1` had a composite z-score of 1.42.

For `COc1ccc([Si](C)(C)[C@H]2[C@H](CCn3cc(CCO)nn3)O[C@@]3(C(=O)N(Cc4ccc(N5CCOC5=O)cc4)c4ccccc43)[C@@H]2C)cc1`, the composite z-score came to 0.209.

As to `COCCOC(=O)N1C(=O)[C@@]2(c3cc(C#CC4=CCCCC4)ccc31)[C@H](C(=O)N1CCc3cc(OC)c(OC)cc3C1)[C@H]1C(=O)O[C@H](c3ccccc3)[C@H](c3ccccc3)N1[C@@H]2c1ccccc1OCCO`, the composite z-score amounted to 0.964.

For `Cc1ccccc1C(O)C1C=CC2C(=O)N(C)C(=O)C2N1N1CCCCC1` (stereo not given), the composite z-score turned out to be 0.975.

Molecule `CCCCC(O)C1C=CC2C(=O)N(C3CCCCC3)C(=O)C2N1Nc1ccc(OC)cc1` (stereo not given) yielded a composite z-score of 0.517.

For the molecule `O=C(CCN1CCOCC1)c1cccc(O)c1`, the composite z-score is 1.37.

In the case of `C=C(COC)C(=O)CC[C@@H](OC(=O)c1cccnc1)c1ccc(CO)o1`, the composite z-score was 0.0396.

`O=C1c2ccccc2[C@@]2(Cc3ccccc3N(Cc3ccccc3)C2=O)[C@H](c2ccc(CO)cc2)N1C1CCCCC1`: the composite z-score turned out to be 0.831.

Take `Cc1ccc(S[C@]2(C(=O)NC3CC3)CC(=O)N(C3CCCCC3)[C@@H]2c2ccc(CO)cc2I)cc1`: the composite z-score was 0.796.

`CCOC(=O)C[C@H]1[C@H](OC(=O)c2ccccc2-c2ccccc2)[C@@H](NC(=O)c2ccc3ccccc3c2)c2cc(OCCCO)ccc2N1C(=O)c1ccc2ccccc2n1` had a composite z-score of 0.533.
